Compound activity deposited in PubChem by National Center for Advancing Translational Sciences (NCATS).
TRHR ag: qHTS for Small Molecule Agonists and Allosteric Enhancers of Human TRH Receptor: Primary Screen for Agonists. TRHR cells, calcium flux fluo-8, FDSS agonist mode. activation, % at 2 µM. hit rate 0.18% among 360,000. AID 493084, 2011; also: 0% is about no effect
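TRHR-expressing cells loaded with fluo-8 calcium dye; 23 nL library compound pin-transferred, kinetic FDSS fluorescence (Ex 480/Em 530) recorded about 180 s for agonist-induced calcium release, before a 10 nM TRH EC20 addition for potentiator mode.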
D1 antag: Antagonist of Human D 1 Dopamine Receptor: qHTS | hit rate 3.2% among 360,000 | HEK293 TREx D1 cells, calcium flux, dopamine EC80; active compounds read low | D(1A) dopamine receptor (Homo sapiens), P21728 | activity change, negative = inhibition, % at 10 µM | AID 504652, 2011; in the data active = activity change below about -30%; also: % is scaled to controls: 0 for no effect and ±100 for the full control effect
Target sequence (P21728 whole entry, looked up): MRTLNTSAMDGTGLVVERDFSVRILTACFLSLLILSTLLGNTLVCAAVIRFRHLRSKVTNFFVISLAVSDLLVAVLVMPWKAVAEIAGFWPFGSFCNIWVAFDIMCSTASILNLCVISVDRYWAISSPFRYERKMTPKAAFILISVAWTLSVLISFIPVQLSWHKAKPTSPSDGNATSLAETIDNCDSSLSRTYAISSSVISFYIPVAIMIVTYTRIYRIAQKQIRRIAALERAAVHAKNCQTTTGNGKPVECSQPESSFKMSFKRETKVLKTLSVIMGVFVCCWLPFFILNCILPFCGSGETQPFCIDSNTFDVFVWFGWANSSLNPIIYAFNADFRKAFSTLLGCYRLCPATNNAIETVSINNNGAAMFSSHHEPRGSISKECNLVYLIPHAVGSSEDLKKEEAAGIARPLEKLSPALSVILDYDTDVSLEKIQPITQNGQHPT
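Inducible Hek293 Trex D1 cells (tetracycline, overnight, 30 C). Calcium dye 30–90 min RT. Antagonist mode: EC80 dopamine added after 180 s compound read.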
D1 agonist: Allosteric Agonists of the Human D1 Dopamine Receptor: qHTS; AID 504660, 2011; HEK293 T-REx D1 cells, calcium flux, agonist mode; hit rate 1% among 360,000; activation, % at 2 µM; also: 0% is about no effect
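Agonism was scored from calcium flux recorded over 180 s (1 read/s) after pintool compound addition, following a 10-cycle baseline. Cells were inducible force-coupled HEK293 TREx D1, plated overnight at 30 C and loaded with no-wash calcium dye.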
D1 potentiator: Potentiators of Human D1 Dopamine Receptor: qHTS. D(1A) dopamine receptor (Homo sapiens), P21728. HEK293 TREx D1 cells, calcium flux, dopamine EC20 potentiation. potentiation, % at 10 µM. hit rate 0.036% among 360,000; in the data active = potentiation above about 30%; also: 0% is about no effect
TRHR PAM: qHTS for Small Molecule Agonists and Allosteric Enhancers of Human TRH Receptor: Primary Screen for Enhancers. enhancement, % at 2 µM. hit rate 0.66% among 360,000. TRHR cells, fluo-8 calcium fluorescence, EC20 TRH enhancement. Thyrotropin-releasing hormone receptor (Homo sapiens), P34981; in the data active = enhancement above about 30%; also: 0% is about no effect
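TRHR-expressing cells loaded with fluo-8 calcium dye were read kinetically (ex 480/em 530) during compound addition, then stimulated with an EC20 of TRH (10 nM final). Enhancement of the Gq-mediated intracellular calcium response was scored.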
Starred values were filed as active, the others as inactive; . = no result given. Compounds with a hit are over-represented: about 4.7% of the library has one in this group of screens. Rule as the data show it, unless noted: active = activation above about 30%; inactive = the rest.

SMILES | TRHR ag | D1 antag | D1 agonist | D1 potentiator | TRHR PAM
Cc1nn(-c2ccccc2)c(Cl)c1/C=N/Nc1ccc(S(=O)(=O)Nc2ccccc2C(=O)O)cc1[N+](=O)[O-] | 0 | -32* | 1 | 0 | -4
COCc1cc(C)nc(OCC(=O)N/N=C/c2ccc(C)cc2)c1C#N | 0 | -57* | 3 | -2 | 0
Cc1cc(N2CCN(C)CC2)nc2ccc(NC(=S)N3CCN(c4cccc(Cl)c4)CC3)cc12 | 0 | 3 | 0 | -4 | -3
COc1ccc(C(=O)OCCCN(C)C)cc1OC | 0 | -3 | 3 | 1 | 1
N#C/C(=C\c1ccc(-c2ccc(Cl)c(C(=O)O)c2)o1)c1nc2ccccc2[nH]1 | 26 | 10 | 14 | 0 | 3
O=C(NC1CCN(Cc2ccccc2)CC1)c1ccccc1OCc1ccccc1Cl | 2 | -38* | 5 | -5 | -12
CN1CCN(C2=CC3=CC(=C(C#N)C#N)CCC3CC2)CC1 (configuration not stated) | 315* | 13 | 723* | 37* | 17
COc1ccc(NC(=O)C2CCC(CNS(=O)(=O)c3ccc4c(c3)C(C)(C)C(=O)N4C)CC2)cc1 (configuration not stated) | 0 | -11 | 0 | 0 | 10
O=C(N/N=C/c1cccc(Oc2ccccc2)c1)c1cccc(O)c1 | -1 | -13 | 0 | 5 | -7
COc1ccccc1-c1noc(CSc2nnc(Cc3ccccc3)n2-c2ccc(C)c(C)c2)n1 | 0 | 2 | 4 | 4 | 0
COc1ccc(Cn2ccnc2SCC(=O)Nc2ccccc2F)cc1 | -1 | -31* | 2 | -6 | -5
C=C(C)CN1CCN(c2c(CCC#N)c(C)c(C#N)c3nc4ccccc4n23)CC1 | -1 | -38* | -1 | -2 | 2
COc1ccc(OCc2ccc(C(=O)NN)cc2)cc1 | 1 | -42* | 1 | 1 | 2
CC(C)c1ccc(NS(=O)(=O)c2ccc3[nH]c(=O)ccc3c2)cc1 | 0 | -17 | 5 | -2 | -4
CCS(=O)(=O)N1CCC(C(=O)NCCCN2CCN(c3ccccc3F)CC2)CC1 | 0 | -75* | 0 | -13 | -2
Cc1nn(CC(=O)NC2CCCCC2)c(=O)c2cc3cc(F)ccc3n12 | 0 | -22 | 0 | 2 | -2
COc1ccccc1NC(=O)n1ncc2c(C)cccc21 | -1 | -11 | 0 | 1 | -4
O=C(NCCc1ccc(C(F)(F)F)cc1)C1CCC(=O)N(CCCN2CCCC2=O)C1 (configuration not stated) | 0 | -40* | 0 | -9 | 5
CCN(C(=O)CSc1nc2ccccc2c2nc(CCn3c(C)nc4ccccc43)nn12)c1cccc(C)c1 | -1 | -7 | 4 | -3 | -2
O=c1[nH]c2ccccc2nc1/C=C/c1ccc(F)cc1 | -2 | -9 | 35* | -5 | 1
Cc1cccc(N2CCN(C(=O)Cn3ncc4c3-c3cc(C)ccc3OC4)CC2C)c1 (configuration not stated) | 0 | 37 | 0 | 10 | -8
CCCC(C(=O)Nc1ccc(S(=O)(=O)N2CCOCC2)cc1)c1ccccc1 (configuration not stated) | 4 | -7 | 37* | -1 | 8
COc1ccc(NC(=O)CSc2nc(-c3ccccc3)cc(-c3cc(OC)c(OC)c(OC)c3)c2C#N)c(OC)c1 | 1 | 4 | 33* | 6 | -4
COc1ccccc1C1CCN(Cc2ccccc2)CC1 | 0 | -46* | -1 | -22 | -2
CCCN(C(=O)Cn1ncc2c([nH]c3ccccc32)c1=O)c1ccc(F)cc1 | 0 | 5 | 0 | 7 | -9
SMILES | TRHR ag | D1 antag | D1 agonist | D1 potentiator | TRHR PAM
CCCOc1ccc(C2C(=O)N(C3CCCCCC3)CC(=O)N2CCC2=CCCCC2)cc1OC (configuration not stated) | 0 | 6 | -1 | -1 | -2
Cc1ccc(Cn2c(C)c3cnn(CC(=O)NCCc4ccc(Cl)cc4)c(=O)c3c2C)cc1 | 0 | 0 | -1 | -2 | 5
Cc1cccc(N2CCN(C(=O)c3c(C)oc4ncnc(N5CCOCC5)c34)CC2)c1C | 0 | -19 | -1 | -3 | 12
Cc1c(CC(=O)NCCc2ccccc2)c(=O)oc2c(C)c3occ(C(C)(C)C)c3cc12 | 1 | 5 | 1 | 0 | 5
O=C1OC(c2ccc(Cl)cc2)=C/C1=C/c1cccnc1 | 0 | 3 | 1 | 0 | -3
CCCCCCCNC(=O)C1(CC2CC(c3ccccc3)=NO2)CCN(C(=O)OC(C)(C)C)CC1 (configuration not stated) | 1 | -37* | 3 | -10 | 0
Cc1ccc(-n2c(=O)c3oc4ccccc4c3n(Cc3ccccc3)c2=O)cc1C | 0 | -1 | 4 | 0 | -8
CS(=O)(=O)N(CC(=O)NCC1CCCO1)c1cccc(Cl)c1 (configuration not stated) | 0 | -6 | 1 | 1 | 13
Cc1ccc(NC(=O)CSc2ccccc2)cc1S(=O)(=O)N1CCCCC1 | 1 | 2 | 11 | -2 | -3
Cc1c(Cl)cccc1NC(=O)Cn1c(=O)n(Cc2nc(-c3ccccc3)no2)c(=O)c2cc3c(cc21)OCO3 | -1 | 1 | 7 | -2 | -2
COCCNC(=O)C(OC(=O)c1cccs1)c1ccccc1 (configuration not stated) | -1 | -36* | 9 | 3 | -9
COc1ccc(N(CC(=O)NC2CCCCC2)C(=O)c2ccc(C)s2)cc1OC | -1 | 10 | -1 | -3 | 32*
COc1ccc(OC)c(-c2noc(N3CCN(c4cccc(C)c4C)CC3)n2)c1 | 0 | 10 | 3 | 0 | -5
Cc1ccc2oc(C(=O)Nc3c(C(=O)Nc4ccccc4)oc4ccccc34)cc(=O)c2c1 | 0 | -7 | 1 | 17 | -3
O=C(OCC(=O)N1CCCCC1)c1cc2ccccc2cc1O | 0 | 9 | 3 | 4 | -2
S=C(NCCCc1ccccc1)NC1CCCCC1 | 2 | -1 | 32* | -5 | -3
COc1ccc(C(=O)Nc2cc(C(C)=O)c(/C=C/N(C)C)oc2=O)cc1 | 22 | 20 | 41* | -3 | -5
CCOC(=O)c1ccc(NC(=O)CCC(=O)N2Cc3ccccc3Oc3ncccc32)cc1 | -1 | 9 | 37* | 3 | 14
Nc1ccc(C(=O)Nc2ccc(OC(F)(F)C(F)F)c(NC(=O)c3ccc(N)cc3)c2)cc1 | 0 | -32* | 3 | 1 | 1
CCOc1ccc(C2C(C#N)=C(N)SC(N)=C2C#N)cc1OC | 16 | -11 | 40* | -2 | 1
COc1cccc(NC(=O)COC(=O)Cn2c(C)csc2=O)c1 | 0 | -94* | 3 | . | -1
CSc1ccccc1NC(=O)c1cccs1 | -1 | -65* | 2 | -8 | 8
CC(NC(=O)c1ccco1)C(=O)N1CCN(C(c2ccccc2)c2ccccc2)CC1 (configuration not stated) | 0 | -32* | 1 | 1 | 0
